Laboratory results taken from the supplement of paper PMC6555819.

The sequences below were run on THRa:RXRa (NR concentration 90 nM, RXRa partner concentration 90 nM) (assay: PBM binding z-score (relative to random genomic background probes); higher = stronger binding; sequences stand for … in GC…GCGATTGACAGCGTAGAATGAAGG).
Method in brief: (§1)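 On custom Agilent 4×180K arrays, double-stranded probes with 34-nt variable regions carried direct-repeat seeds, single-nucleotide variants, half-site ablations or random human genomic background. Ligand-free nuclear receptor dimers were applied for 1 h, and binding was read with antibodies against each partner (one per run). Binding z-scores come from regression-normalized fluorescence, with the random background probes as reference.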

Sequence | PBM binding z-score
CCTAGTTGGTCAAGGTCACGCACGCTATAGGTAC | 4.06
GATACAGGGTCATCTAGAGGCCAGAGTATGGAAA | 3.76
AGTCAAAGTTCACTAGGTTACGTAAGATTCAGCT | 2.55
CCAGACAGGTGAAAGGTAACTCACTCTGGTACGC | 1.03
ATCTCTAGGTGAAAGTTCAGTGAATCCCGAGGAT | 2.19
CAAACTAGGTCAAGGTCAAATTCGGTTTGTGCCA | 4.38
CAAACTAGGTCACGAAAGGTCAAAATCGAATGAC | 4.89
CCTACTGGGCCAAGGTCATTGACCAGTCAAAGCA | 3.67
TTAACAAGGTGAAAGGTCGTTGATGCACGCCTTG | 3.51
CCTGCTCGGTCAATGGTCAGCTAAAGCAGCTCGC | -0.136
CGTCAAAGTTCAAGGTAATGTAACAGAAAGCAGC | 2.88
CAAACTAGGTCAAAGGTCAAAGACGAGCCAACCA | 4.79
CCTACTGGGCCATTGAGAGGTCATTGATCATATG | 3.06
CCTGCTAGTTCATGGTCAGCTAATCTACAGTATG | 0.298
TCTAGTTCGTCACGGAGGTCACACACGACGGGTA | 3.67
AGAATGAGGTTAGCAAAGATCAGGGAAACGCTTG | 1.8
TAGCCTAGGTCATTCAGGGGCTAGTATAGAAAGC | 3.74
ACTCGGAGGACAAAGGTAAGAGCTACGCCAGTGA | 0.863
TCATATAGGTAATCAGGTGAAAGTCCGTAAGTTA | 1.82
CCTACTGGGCCAAAGGTCATTGACTCCAATGCTC | 3.38

Sequence | PBM binding z-score
AAATGTAGGTTAAGGGTCATTCAGGTTGGTTCGC | 3.57
GGAACTAGGGCAAAGTTGATAGCATCTGTCGACG | 0.234
CAAACTAGGTCAAGGGGTCAAAGTCCGCTTCCCG | 4.64
ATCGAAAGGTCGTGAGGTGAGTACACAGAAAGGC | 3.39
CGAACTAGTTCAAGGACAGTGAATCTCCGCACGC | 2.01
CCTGCTAGTTCAATGGTCAGCTAAAGCAGCTCGC | 0.222
ATATGTAGGTTAGCGGGGGTCATTCAGACTAGGC | 4.82
CGTCCAAGGTCAGCAGGTGAGTGAAAGCGACGTG | 3.28
TAGCCTCGGTCATTGGGCCAGTATAGTACGCATC | 0.029
GCTAGTTGGTCAGTAAATGGTCACACACCGGTCG | -0.021
AGACAAAGTTCAGGACGAGGTAACGTAAAGCACG | 3.86
CGCACTAGGTCATTGACAGGACAGTGAATAGTAA | 2.91
ATGGAAAGGTCGTGAGGTGAGTATACAGAAAGGC | 3.82
ATATCTAGGTAAAAGTTCAGTGAATCCCGAGGAT | 1.38
CCTACTGGGCCGAGGTCATTGATCAGTCAAAGCA | 3.52
TTACCAAAGTGAAAGGTCGTTGATGCACGCCTTG | 1.34
CCTAGTAGGTTATGGGGCATTCAGGCAACGGTGA | 0.719
AGTCAAAGTTCATCTGGGTAACGTAAGATATGCT | 2.82
TCTTGTAGATCAAAGGTCAAGAAAGCCGAAGCCT | 3.42

What follows are sequences tested on THRa homodimer (NR concentration 90 nM) in the same assay as above.
Method in brief: as §1

Sequence | PBM binding z-score
CCTAGTTGGTCAAGGTCACGCACGCTATAGGTAC | 4.48
GATACAGGGTCATCTAGAGGCCAGAGTATGGAAA | 0.837
AGTCAAAGTTCACTAGGTTACGTAAGATTCAGCT | 0.508
CCAGACAGGTGAAAGGTAACTCACTCTGGTACGC | -0.0395
ATCTCTAGGTGAAAGTTCAGTGAATCCCGAGGAT | 0.227
CAAACTAGGTCAAGGTCAAATTCGGTTTGTGCCA | 3.92
CAAACTAGGTCACGAAAGGTCAAAATCGAATGAC | 2.42
CCTACTGGGCCAAGGTCATTGACCAGTCAAAGCA | 2.29
TTAACAAGGTGAAAGGTCGTTGATGCACGCCTTG | 0.757
CCTGCTCGGTCAATGGTCAGCTAAAGCAGCTCGC | -0.403
CGTCAAAGTTCAAGGTAATGTAACAGAAAGCAGC | 0.964
CAAACTAGGTCAAAGGTCAAAGACGAGCCAACCA | 1.57
CCTACTGGGCCATTGAGAGGTCATTGATCATATG | 1.26
CCTGCTAGTTCATGGTCAGCTAATCTACAGTATG | -0.142
TCTAGTTCGTCACGGAGGTCACACACGACGGGTA | 2.73
AGAATGAGGTTAGCAAAGATCAGGGAAACGCTTG | 0.173
TAGCCTAGGTCATTCAGGGGCTAGTATAGAAAGC | 0.0111
ACTCGGAGGACAAAGGTAAGAGCTACGCCAGTGA | -0.169
TCATATAGGTAATCAGGTGAAAGTCCGTAAGTTA | 1.51
CCTACTGGGCCAAAGGTCATTGACTCCAATGCTC | 0.707

Sequence | PBM binding z-score
AAATGTAGGTTAAGGGTCATTCAGGTTGGTTCGC | 1.64
GGAACTAGGGCAAAGTTGATAGCATCTGTCGACG | -0.621
CAAACTAGGTCAAGGGGTCAAAGTCCGCTTCCCG | 2.49
ATCGAAAGGTCGTGAGGTGAGTACACAGAAAGGC | 1.68
CGAACTAGTTCAAGGACAGTGAATCTCCGCACGC | 1.47
CCTGCTAGTTCAATGGTCAGCTAAAGCAGCTCGC | -0.395
ATATGTAGGTTAGCGGGGGTCATTCAGACTAGGC | 2.75
CGTCCAAGGTCAGCAGGTGAGTGAAAGCGACGTG | 1.95
TAGCCTCGGTCATTGGGCCAGTATAGTACGCATC | -0.772
GCTAGTTGGTCAGTAAATGGTCACACACCGGTCG | -0.105
AGACAAAGTTCAGGACGAGGTAACGTAAAGCACG | 1.51
CGCACTAGGTCATTGACAGGACAGTGAATAGTAA | 1.16
ATGGAAAGGTCGTGAGGTGAGTATACAGAAAGGC | 2.1
ATATCTAGGTAAAAGTTCAGTGAATCCCGAGGAT | 0.52
CCTACTGGGCCGAGGTCATTGATCAGTCAAAGCA | 2.67
TTACCAAAGTGAAAGGTCGTTGATGCACGCCTTG | -0.34
CCTAGTAGGTTATGGGGCATTCAGGCAACGGTGA | 0.289
AGTCAAAGTTCATCTGGGTAACGTAAGATATGCT | 0.135
TCTTGTAGATCAAAGGTCAAGAAAGCCGAAGCCT | 0.378
